Assay outcomes deposited in PubChem BioAssay by several laboratories.
An excerpt weighted towards active compounds, which were near 13% of everything screened.
WT yeast gro inh: growth inhibition of WT yeast, mitochondrial fusion screen; mitochondrial fusion phenotypic screen, WT strain; inhibition, % at 10 µM; hit rate 2.1% among 190,000; in the data active means inhibition above about 58%; tested in S. cerevisiae
RAM network inh: inhibitors of the yeast RAM network | S. cerevisiae dse1pr::URA3 reporter, 5-FOA growth OD615, 2 d; analog-sensitive cbk1-as2 kinase mutant strain | hit rate 1.8% among 190,000 | inhibition, % at 50 µM | AID 868;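 active means inhibition above a set limit, 3 SD over mean compound inhibition, cut at about 8.4% in these data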;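 further: 0% = DMSO-only wells with no growth and 100% = 10 µM 1-NA-PP1 full growth; inhibition rescues growth on 5-FOA so higher OD means more RAM inhibition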
CHOP inhibitor: blocks CHOP induction under ER stress | hit rate 3.8% among 220,000 | CHO-K1 CHOP-promoter luciferase, tunicamycin-induced, 15-18 h | inhibition, % at 10 µM | AID 2732;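 active means compounds that reduced the stress-induced luciferase reporter signal by more than about 70% of percent inhibition, limit read from the data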;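 further: 0% = tunicamycin plus vehicle and 100% = wells without tunicamycin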
L major viab: Leishmania major promastigote growth inhibition | hit rate 9% among 200,000 | inhibition, % at 10 µM | Leishmania major promastigotes, resazurin fluorescence viability | AID 1063; in the data active means inhibition above about 50%;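 further: promastigotes grown with compound for 44 hours at 28 °C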
CHOP inh conf: confirmation of CHOP induction inhibitors; shares compounds with CHOP inhibitor; CHO-CHOP promoter luciferase reporter, tunicamycin-induced, luminescence; inhibition, % at 10 µM; hit rate 45% among 2,100;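 active means mean of three repeat readings of reporter signal inhibition above a set limit, cut at about 70% in these data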;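 further: 0% = tunicamycin plus vehicle and 100% = wells lacking tunicamycin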
The depositor's hits bear a star; . = no result given.

SMILES	WT yeast gro inh	RAM network inh	CHOP inhibitor	L major viab	CHOP inh conf
Cc1ccc(OCC(O)CNCc2ccccc2)cc1C (stereo unspecified)	.	.	-1.0	.	.
O=C1OC(c2ccc(Cl)cc2)/C(=C(/O)c2ccccc2)C1=O (stereo unspecified)	18.3	0.8	0.5	-8.3	.
CCC(=O)Nc1ccc(C(=O)CSc2nnc(-c3ccc(NS(=O)(=O)CC)cc3)o2)cc1OC	.	.	68.9	.	.
Oc1c(Cl)cc(Cl)cc1CNc1ccc(Br)cn1	1.7	1.6	104.4*	-4.2	-2.3
CCCCCCCCCCCCCCCC[n+]1cccc2ccccc21	97.9	-1.6	106.2*	100.4*	119.6*
O=C(N/C(=C/C=C/c1ccccc1)C(=O)N1CCOCC1)c1ccccc1Br	-1.2	0.7	-26.0	10.9	.
CCCCC(=O)N1C/C=C\C(c2ccc(OC)cc2)N(Cc2ccc(F)cc2)C(=O)C1 (stereo unspecified)	.	.	21.2	.	.
O=C(COc1ccc(Cl)cc1Cl)NCCC1=CCCCC1	65.8*	1.4	107.2*	-3.8	115.1*
CS(=O)(=O)N(CC(=O)Nc1ccccc1Cl)c1ccc(Cl)cc1	-6.5	0.7	2.4	5.1	.
Nc1nc(NCCCN2CCOCC2)nc(Nc2cccc(Cl)c2)c1[N+](=O)[O-]	.	.	23.8	.	.
O=S1(=O)c2ccccc2N=NN1Cc1ccc(Cl)cc1	1.6	0.9	108.8*	17.4	16.3
Cc1cc(NC(=O)CSc2nnc(-c3c[nH]c4ccccc34)n2-c2ccc(Cl)cc2)no1	-19.7	1.9	105.5*	88.8*	-19.6
CCCNC(=O)c1nnsc1S(=O)(=O)c1ccc(Cl)cc1	84.6	-2.3	107.5*	17.7	140.6*
Cc1ccc(NC(=O)/C(=C\c2ccc([N+](=O)[O-])cc2)NC(=O)c2ccccc2)cc1	51.7	3.6	98.1*	-1.3	-4.1
CCOC(=O)c1c[nH][nH]c1=O	.	.	15.1	.	.
COc1cccc(-n2nc(C#N)c(Cl)cc2=O)c1	77.2*	-1.5	106.7*	100.2*	-77.4
C=CCOC(=O)C1=C(C)NC(SCC(=O)Nc2ccccc2)=C(C#N)C1c1ccco1 (stereo unspecified)	9.2	0.9	103.8*	8.4	115.9*
C=CS(=O)(=O)c1ccc(Oc2ccc(S(=O)(=O)C=C)cc2)cc1	7.8	0.9	.	-6.6	119.6*
ClC(Cl)(c1nnnn1-c1ccccc1)c1nnnn1-c1ccccc1	87.6*	-1.6	108.2*	49.9	30.3
CCOC(=O)c1csc(NC(=O)Nc2cccc(Cl)c2)n1	-6.5	3.5	98.3*	87.5*	38.1
O=C1/C(=N\S(=O)(=O)c2cccs2)C([n+]2ccccc2)=C([O-])c2ccccc21	.	.	-26.3	.	.
O=C(N/N=C/c1ccco1)c1cc(-c2ccc3ccccc3c2)n[nH]1	32.6	1.9	110.1*	15.0	4.2
O=C(OCCN1C(=O)c2ccccc2C1=O)C1CCN(S(=O)(=O)c2cccs2)CC1	-2.4	0.8	21.7	-0.3	.
OCCC1CN(Cc2cc(F)ccc2-n2cccn2)CCN1C1CCCC1 (stereo unspecified)	.	.	11.4	.	.
O=C(CNC1CCCCCC1)Nc1ccccc1N1CCCCC1	-16.2	-0.1	97.6*	10.8	93.9*
SMILES	WT yeast gro inh	RAM network inh	CHOP inhibitor	L major viab	CHOP inh conf
CC1CCCN(Cc2csc(N)n2)C1 (stereo unspecified)	-11.8	0.5	47.1	-6.9	.
COc1ccccc1OCCC(=O)OCC(=O)Nc1ccc(Br)cc1F	13.3	3.5	9.6	-5.9	.
Nc1c(C(=O)Nc2ccc(S(=O)(=O)N3CCCC3)cc2)sc2nc3ccc(OC(F)(F)F)cc3cc12	-0.4	5.2	106.0*	49.4	112.3*
N#C/C(=C\c1ccc(F)cc1)c1nc(-c2ccco2)cs1	10.8	5.7	104.7*	-5.7	-100.6
CN1C(=O)/C(=C/c2cc(N=Nc3ccccc3)ccc2O)SC1=S	96.1*	5.1	104.4*	-18.8	104.0*
O=C1C(Nc2ccc(O)cc2)=C/C(=N/S(=O)(=O)c2cccs2)c2ccccc21	40.6	11.2*	108.1*	100.4*	110.4*
COc1ccccc1C(=O)NCCC(=O)N1CC(=O)Nc2ccccc21	-0.2	0.9	4.0	0.6	.
COc1ccc(/C=N/Nc2nc(N3CCCC3)nc(N3CCCC3)n2)c(OC)c1OC	-1.4	0.1	-9.1	26.8	.
CCc1cccc(C)c1NC(=O)CNCc1ccccc1	-6.1	1.3	-5.9	-3.6	.
CC(Oc1ccc(Br)cc1)c1nc2c3ccccc3nc(=S)n2[nH]1 (stereo unspecified)	62.6	2.9	-49.6	0.4	.
CCN(CC)S(=O)(=O)c1ccc(N=Cc2c(C)c(C#N)c(=O)n(C)c2O)cc1	-9.7	0.2	0.8	-4.8	.
Cc1ccc(NC2=C/C(=N\S(=O)(=O)c3cccs3)c3ccccc3C2=O)c(C)c1	95.9*	4.3	.	100.5*	118.8*
O=C(CSc1ccc(-c2ccncc2)nn1)c1ccc(Cl)cc1	0.4	0.6	4.1	-1.4	.
Cc1ccc(C2CC2c2n[nH]c(=S)n2-c2ccc(Cl)cc2)cc1 (stereo unspecified)	39.6	5.8	105.5*	-3.0	-2.1
CC1(c2ccccc2)CC(C)(C)N2C(=O)C3(C(C#N)=C(N)Oc4cc(O)ccc43)c3cccc1c32 (stereo unspecified)	1.1	8.2	106.4*	12.2	104.1*
Cc1ccc(O)c(-c2cc(-c3cccc(F)c3)n[nH]2)c1	.	-0.2	102.3*	99.0*	11.7
Cc1nnc(SC(C)C(=O)Nc2ncc(Cl)cc2Cl)n1Cc1ccccc1 (stereo unspecified)	17.4	0.4	21.6	-8.4	.
Cc1cc(C)cc(N(CC(=O)NCc2cccnc2)S(C)(=O)=O)c1	1.4	5.2	-10.0	-1.6	.
COc1ccc(NC(=O)c2oc3ccccc3c2NC(=O)C(C)(C)C)cc1	13.7	1.0	103.4*	24.2	13.5
CNc1oc(-c2ccc(C)cc2)nc1P(=O)(c1ccccc1)c1ccccc1	48.9	1.6	106.6*	21.8	42.8
O=C(N/N=C/c1c[nH]c2ccccc12)C1CC1(c1ccccc1)c1ccccc1 (stereo unspecified)	80.7*	7.5	100.3*	16.9	33.9
CC(C)Cc1nnc(NC(=O)CN2C(=O)c3ccccc3C2=O)s1	-12.4	3.0	8.8	-4.7	.
Oc1ccc(Br)cc1-c1cc(-c2ccc(Cl)cc2)n[nH]1	.	3.7	104.4*	-1.5	15.9
CC1CCCCN1S(=O)(=O)c1ccccc1[N+](=O)[O-] (stereo unspecified)	-1.7	0.8	17.1	2.1	.
O=C(Nc1nnc(CC2=CCCCC2)s1)Nc1ccccc1F	.	.	97.7*	.	6.1
SMILES	WT yeast gro inh	RAM network inh	CHOP inhibitor	L major viab	CHOP inh conf
CCOc1cccc(OCCOCCN2CCCC2)c1	-7.1	0.3	38.9	-6.1	.
COc1ccc(OCC(O)CNC(=O)Nc2cc(F)ccc2C)cc1 (stereo unspecified)	.	.	15.0	.	.
NS(=O)(=O)c1ccc(N/N=C2/CCCCC2C2CCCCC2)c([N+](=O)[O-])c1 (stereo unspecified)	95.6*	1.1	107.6*	23.1	115.4*
Cc1csc2c(=O)sc(NC(=O)c3cccs3)nc12	.	.	-6.5	.	.
CC(=O)Nc1ccc(NS(=O)(=O)c2ccc(C)cc2)c([N+](=O)[O-])c1	0.6	1.8	20.2	4.3	.
O=S(=O)(Nc1ccccc1)c1ccc(Oc2ncc(C(F)(F)F)cc2Cl)cc1	17.4	1.9	108.9*	-0.9	114.7*
